Measurements: PubChem BioAssay AID602393 (Broad Institute, 2012)
The whole screen tested about 350,000 compounds, of which about 7,000 (2%) were called active. Cut-off read from the data, not from the text of the source: active = activation above about 40%; inconclusive = no clear call, values can overlap the other calls; inactive = below that. What follows is part of a selection rich in actives, with near analogues and random picks from the rest.

Assay: raisers of Bmi1 knock-in reporter signal – mouse ES cells, Bmi1 luciferase knock-in, single point, esBAF inhibitor project, primary screen (AID 602393);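 note: 0% = median of the plate's neutral control wells and 100% = double that signal; a rise in the Bmi1 reporter signal indicates esBAF inhibition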
Settings: 24 h, at 12.5 µM, stronger effect = higher value, 100% = twice the neutral-well signal

Reporter increase, inactive:
Cc1csc(NC(=O)NC2(C(F)(F)F)Oc3ccccc3O2)n1 -3.69%
C[C@@H]1CN([C@@H](C)CO)C(=O)c2cc(N(C)C)ccc2O[C@@H](C)CCCCO[C@H]1CN(C)Cc1ccncc1 -3.61%
C[C@H]1CN([C@@H](C)CO)C(=O)c2cccc(NS(=O)(=O)c3cccs3)c2O[C@H]1CN(C)C(=O)Nc1ccccc1 -1.97%
CO[C@@H]1CN(C)C(=O)c2cc(NC(=O)c3ccccc3F)ccc2OC[C@@H](C)N(CC2CC2)C[C@H]1C 1.73%
CC1(C(=O)Nc2cccc(Oc3ccccc3)c2)CCN1Cc1ccccc1Cl (stereo not drawn) -0.493%
COc1cccc(S(=O)(=O)N(C)C[C@@H]2Oc3cc(C4=CCCCC4)ccc3S(=O)(=O)N([C@H](C)CO)C[C@H]2C)c1 -4.77%
CCN(CC(=O)NCCc1ccccc1)S(=O)(=O)c1ccc(C)cc1 -2.78%
COc1ccc(C(C)(O)c2nc(-c3cc(F)cc(F)c3)cs2)cc1 (stereo not drawn) -4.23%
CS(=O)(=O)Nc1ccc2c(c1)[C@@H]1C[C@H](CC(=O)NCc3ccccn3)O[C@@H](CO)[C@@H]1O2 0.762%
CN(C(=O)CSc1nnnn1-c1ccccc1)C1CCCCC1 22.5%
C[C@@H]1CN([C@H](C)CO)S(=O)(=O)c2ccc(C#C[C@@H](C)O)cc2O[C@H]1CN(C)CC1CC1 2.12%
COc1ccc(CNC(=O)[C@H](Cc2c[nH]c3ccccc23)NC(C)=O)cc1OC 3.18%
COc1ccc(/C(C)=N/NC(=O)c2ccc3nc[nH]c3c2)cc1 -4.25%
COc1cc(/C=N/N2CCN(c3ccccc3)CC2)ccc1OC(C)=O 7.78%
CCC(=O)Nc1ccc(C(=O)Nc2cc(C)on2)cc1 15.4%
Cc1ccc(OCc2nc(C#N)c(N3CCCC3)o2)cc1 6.84%
Cc1cccc(NC(=O)/C=C/c2ccc3c(c2)OCO3)n1 9.44%
COc1ccc(S(=O)(=O)Nc2ccc3c(c2)CC(=O)N([C@@H](C)CO)C[C@@H](C)[C@H](CN(C)S(=O)(=O)c2ccccc2)O3)cc1 4.43%
O=C(C[C@@H]1CC[C@H]2[C@@H](COC[C@H](O)CN2S(=O)(=O)c2ccc(F)cc2)O1)N[C@H]1CCN(Cc2ccccc2)C1 5.45%
CCOC(=O)c1cc2ccccc2n1CC(=O)c1ccccc1 2.35%
CCc1ccc(NC(=O)C(=O)NNC(=O)c2cccs2)cc1 12.8%
COc1ccccc1S(=O)(=O)N[C@@H]1CC[C@H](CC(=O)N2CCN(C)CC2)O[C@@H]1CO 0.975%
CN(C)C(=O)c1cccc(-c2ccc3c(c2)[C@H]2[C@H](CCN2C(=O)c2cccnc2)[C@H](CO)N3)c1 -0.408%
COc1cccc(NC(=O)COC(=O)/C=C/c2ccco2)c1 -3.7%
CC(C)=C1SC(N2CCN(c3cccc(C)c3)CC2)=NC1=O -1.1%
C[C@@H]1CN([C@H](C)CO)C(=O)CCCn2cc(nn2)CO[C@@H]1CN(C)C(=O)c1ccc2ccn(C)c2c1 -1.71%
O=C(CN1CCN(c2ccc(O)cc2)CC1)Nc1ccc(-c2ccccc2)cc1 -6.35%
COc1ccc(C(=O)Nc2cc(C)c(NC(=O)c3ccccc3OC)cn2)cc1 34.2%
COC(=O)C[C@@H]1CC[C@@H]2[C@@H](COc3ccc(NC(=O)C4CCOCC4)cc3C(=O)N2C)O1 1.18%
COc1ccc(Cl)cc1NC(=O)CN(C)CC(=O)Nc1ccc2c(c1)OCO2 0.413%
O=C(Cn1c(NCCO)nc2ccccc21)c1ccc(Cl)cc1Cl -0.748%
CCCC#Cc1ccc([C@H]2[C@@H](CO)N3CCCCN(S(=O)(=O)Cc4ccccc4)C[C@H]23)cc1 -7.51%
COc1ccccc1N1CCN(C(=O)CSc2nnc(-c3ccoc3C)o2)CC1 -3.09%
C[C@@H]1CN([C@H](C)CO)C(=O)CCCn2cc(nn2)CO[C@@H]1CN(C)Cc1ccc2cccnc2c1 -4.13%
C[C@H]1CN([C@@H](C)CO)S(=O)(=O)c2ccc(-c3ccccc3)cc2O[C@H]1CN(C)C(=O)CC1CC1 -0.183%
O=C(COc1ccc([N+](=O)[O-])cc1Cl)Nn1cnnc1 -5.37%
C[C@@H]1CN([C@H](C)CO)S(=O)(=O)c2ccc(-c3cccc(F)c3)cc2O[C@H]1CN(C)S(=O)(=O)c1ccc(F)cc1 10%
COCOc1cc(O)c(C(=O)/C=C/c2ccc(OCOC)c(OCOC)c2)c(OCOC)c1 15.9%
COc1ccc(/C(N)=N/OC(=O)CCCc2ccccc2)cc1 22.2%
COc1cccc(-c2noc(C3CCCN(C(=O)c4ccc(F)cc4)C3)n2)c1 (stereo not drawn) 5.64%
COc1ccc(CNC(=O)c2ccc(Br)s2)cc1OC -1.1%
C[C@H](NC(=O)C[C@H]1C=C[C@@H](NC(=O)C2CCOCC2)[C@@H](CO)O1)c1ccccc1 1.15%
C/C=C/c1ccc([C@@H]2[C@H](CO)N(C(C)=O)[C@H]2CN(CC)C(=O)CN(C)C)cc1 -4.39%
O=C(Nc1ccc2c(c1)OCO2)N[C@@H]1CC[C@H](CC(=O)N2CCN(c3ccccc3)CC2)O[C@@H]1CO -0.613%
O=C(CN1CCOCC1)N[C@@H]1CC[C@@H](CCNC(=O)C2CCCCC2)O[C@@H]1CO 0.276%
CC(C)NC(=O)N[C@@H]1CC[C@H](CC(=O)NCCN2CCCC2)O[C@@H]1CO -2.08%
CCOC(=O)C1(Cc2ccccc2C)CCCN(S(C)(=O)=O)C1 (stereo not drawn) -5.66%
C[C@@H]1CN([C@@H](C)CO)S(=O)(=O)c2ccc(C#Cc3cccnc3)cc2O[C@@H]1CN(C)C -4.81%
Cc1ccc(S(=O)(=O)N[C@@H]2CC[C@H](CCNC(=O)C3CCOCC3)O[C@@H]2CO)cc1 3.97%
Cc1ccccc1C(=O)NC(=S)NC1CC1 19.1%
COc1ccc(/C=C2/CCCc3ccccc3C2=O)cc1 23.6%
C[C@@H]1CN([C@@H](C)CO)C(=O)Cc2cc(NC(=O)Nc3ccc4c(c3)OCO4)ccc2O[C@H]1CN(C)S(=O)(=O)c1ccc(F)cc1 -0.705%
COc1ccc2nc(N3CCN(C(=O)c4ccc([N+](=O)[O-])o4)CC3)sc2c1 -6.63%
CO[C@@H]1CN(C)C(=O)c2cc(NC(=O)c3ccc(F)cc3)ccc2OC[C@H](C)NC[C@@H]1C 2.56%
COc1ccccc1NC(=O)Nc1nc(CC(=O)Nc2ccccc2F)cs1 1.14%
CC(C)NC(=O)Nc1ccc2c(c1)C(=O)N([C@@H](C)CO)C[C@H](C)[C@@H](CN(C)C(=O)Nc1ccc(F)cc1)OCCCC[C@H](C)O2 11.9%
C[C@@H]1CN([C@@H](C)CO)C(=O)c2cc(NS(=O)(=O)c3ccccc3)ccc2O[C@@H](C)CCCCO[C@H]1CN(C)S(=O)(=O)c1cccs1 -5.79%
O=C(C[C@H]1CC[C@@H](NC(=O)c2ccccc2)[C@@H](CO)O1)NCc1ccncn1 -3.6%
CCOc1ccc(-n2c(SCC(=O)OC)nc3sc4c(c3c2=O)CCN(C)C4)cc1 4.82%
Cc1ccccc1CC1(CO)CCCN(C(=O)c2cc(-c3ccccc3)no2)C1 (stereo not drawn) -3.48%
Brc1ccc2nc(-c3ccccc3)c(Cc3ccccc3)n2c1 18%
COc1cccc(NC(=O)Nc2ccc3c(c2)C(=O)N(C)[C@@H]2CC[C@@H](CC(=O)NCCc4ccccc4)O[C@H]2CO3)c1 4.83%
C[C@@H]1CCCCO[C@@H](CN(C)C(=O)NC2CCCCC2)[C@H](C)CN([C@H](C)CO)C(=O)c2cc(NC(=O)c3ccccc3)ccc2O1 8.88%
CCNC(=O)[C@@H]1[C@@H](CO)[C@@H]2Cn3c(ccc(C4=CCCC4)c3=O)[C@H]1N2Cc1ccccc1 -1.26%
C[C@@H](NC(=O)C[C@@H]1CC[C@@H]2[C@H](COC[C@@H](O)CN2C(=O)Nc2cccc(F)c2)O1)c1ccccc1 11.2%

Reporter increase, active:
O=C(NCCCn1ccnc1)c1cc(-c2ccccc2)on1 47.2%
CC(Cc1cccs1)NC(=O)c1cccc(Cl)c1 (stereo not drawn) 59.9%
CCOc1ccc2cc(C#N)c(SCC(=O)OC)nc2c1 66.4%
O=C(c1cc(COc2ccc(F)cc2F)on1)N1CCOCC1 61.9%
O=C(O)C1CCN(C(=O)OCc2ccccc2)CC1 59.3%
CC(C)(C)c1ccc(C(=O)NNC(=O)Cc2ccccc2)cc1 49%
Cn1c(Nc2cccc(Cl)c2)nc2ccccc21 53.4%
CCOC(=O)C1(Cc2cccc(OC)c2)CCCN(C(=O)CCSC)C1 (stereo not drawn) 51.6%
C/C(CC1CC(C)(C)OC1=O)=N/Nc1nc(-c2ccccc2)cs1 (stereo not drawn) 46.1%
O=C(CCSc1ccccc1)N1CCN(c2ccccc2F)CC1 65.1%
O=[N+]([O-])c1ccc2c(c1)Nc1nc3ccccc3nc1N2 47.3%
CCOC(=O)c1c(C)[nH]c(C(=O)OCC(=O)N2CCCC2=O)c1C 47%
c1ccc(CCN2CN=C(Nc3nc4ccccc4o3)NC2)cc1 45.9%
Cc1ccc(SCC(=O)c2cc(C)c(OC(=S)N(C)C)c(C)c2)cc1 45.8%
Oc1ccc(-c2cccc(-c3ccc(O)cc3)c2)cc1 57.6%
O=C(Nc1ccccc1)N1CCN(Cc2ccccc2)CC1 40.2%
COc1ccc(-c2csc(Nc3cccc(C)n3)n2)cc1OC 86.6%
C[C@H](CO)N1C[C@H](C)[C@@H](CN(C)C(=O)Nc2ccc3c(c2)OCO3)OCCCC[C@H](C)Oc2ccc(NC(=O)Nc3ccc4c(c3)OCO4)cc2C1=O 45%
